# Source: PubChem BioAssay (Tox21)
# Values joined by “and” are separate entries in the source; they are usually repeats but may differ in a detail not shown here. Equal entries are not always repeated. Results filed as inconclusive are left out. A call without a number means that no potency is given here. Active and inactive are the calls of the source. Unless noted, the call rests on the fitted dose curve.
# Assay: qHTS assay to identify small molecule agonists of the hypoxia (HIF-1) signaling pathway - cell viability counter screen (AID 1224844); further: nearly all actives have a fitted effect of over 50% in size
# Conditions: HRE-bla ME-180 viability, CellTiter-Glo luminescence, 17 h; series mostly up to 76.8 µM
# How it was run: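 Cytotoxicity measured by CellTiter-Glo ATP luminescence in the wells also read for beta-lactamase signal. Cells were HRE-bla ME-180 (2,000/well, 0.5% dialyzed FBS), exposed to compounds for 17 h at 37C.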
# Potency means the concentration at half of the fitted maximal effect.
row,SMILES,Potency
1,Cc1cc(Cl)ccc1OCCCC(=O)O,inactive
2,N[C@@H](Cc1ccc(N(CCCl)CCCl)cc1)C(=O)O,23.5 µM (active) and 23.9 µM (active)
3,O=C(Nc1ccc(Br)cc1)c1cc(Br)cc(Br)c1O,38.8 µM (active) and 24.5 µM (active)
4,CCCCCCCCC(=O)NCc1ccc(O)c(OC)c1,inactive
5,Oc1ccc(-c2ccccc2)cc1,inactive
6,c1ccc(N=Nc2ccccc2)cc1,inactive
7,C#CCOS(=O)OC1CCCCC1Oc1ccc(C(C)(C)C)cc1 (stereo not drawn),43.6 µM (active)
8,C#C[C@]1(O)CC[C@H]2[C@@H]3CCC4=CC(=O)CC[C@]4(C)[C@H]3CC[C@@]21C,inactive
9,Nc1ccncc1,inactive
10,O=C(CCl)c1ccccc1,inactive
11,O=P(O)(O)CCCl,inactive
12,CCN(CC)N=O,inactive
13,O=P(Oc1ccccc1)(Oc1ccccc1)Oc1ccccc1,inactive
14,N#Cc1cc(Br)c(O)c(Br)c1,inactive
15,CCOc1cc(C=O)ccc1O,inactive
16,CC(C)Oc1cc(-n2nc(C(C)(C)C)oc2=O)c(Cl)cc1Cl,inactive
17,COP(=S)(OC)Oc1ccc([N+](=O)[O-])cc1,inactive
18,COc1ccc(C=O)cc1,inactive
19,C=C(C)[C@H]1Cc2c(ccc3c2O[C@@H]2COc4cc(OC)c(OC)cc4[C@@H]2C3=O)O1,inactive
20,c1nc[nH]n1,inactive

# Assay: qHTS assay to identify small molecule agonists of H2AX (AID 1224845; active means well fitted activation curve with a large enough effect in the signal ratio in the repeat runs, not every such curve was filed as active; the % refers to the signal ratio)
# Conditions: CHO-K1 phospho-H2AX Ser139 HTRF, 3 h; series mostly up to 154 µM
# How it was run: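 Phospho-H2AX Ser139 measured by HTRF (ex 320 nm; em 665 and 620 nm) after 24 hr antibody incubation. Compounds, 15 concentrations, 0.76% DMSO, were applied to CHO-K1 cells for 3hr at 37C before lysis.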
row,SMILES,Potency
1,N#CC(Br)Br,inactive
2,CCN(N=O)C(N)=O,inactive
3,Cc1cc(C)cc(C)c1,inactive
4,Oc1c(Cl)c(Cl)c(Cl)c(Cl)c1Cl,inactive
5,COP(=O)(OC)OC,inactive
6,CCC(C)(C)c1ccc(O)cc1,inactive
7,C1=Cc2cccc3cccc1c23,inactive
8,Oc1cc(Cl)ccc1Cl,inactive
9,Cc1ccc(OP(=O)(Oc2ccc(C)cc2)Oc2ccc(C)cc2)cc1,inactive
10,CCN(CC)C(=O)/C(Cl)=C(\C)OP(=O)(OC)OC,inactive
11,Nn1cnnc1,inactive
12,O=[N+]([O-])c1cccc2ccccc12,inactive
13,N#CCCCl,inactive
14,O=S(=O)(Oc1ccc(Cl)cc1)c1ccc(Cl)cc1,inactive
15,C=C(C)C(=O)OCC1CO1 (stereo not drawn),inactive
16,Nc1cccnc1,inactive
17,O=Cc1ccco1,inactive
18,CCCCC(CC)COC(=O)Cl (stereo not drawn),inactive
19,Cc1cc(Cl)ccc1OCCCC(=O)O,inactive

row,SMILES,Potency
1,N[C@@H](Cc1ccc(N(CCCl)CCCl)cc1)C(=O)O,38.4 µM (active) and 43.8 µM (active)
2,O=C(Nc1ccc(Br)cc1)c1cc(Br)cc(Br)c1O,inactive
3,CCCCCCCCC(=O)NCc1ccc(O)c(OC)c1,inactive
4,Oc1ccc(-c2ccccc2)cc1,inactive
5,c1ccc(N=Nc2ccccc2)cc1,inactive
6,C#CCOS(=O)OC1CCCCC1Oc1ccc(C(C)(C)C)cc1 (stereo not drawn),inactive
7,C#C[C@]1(O)CC[C@H]2[C@@H]3CCC4=CC(=O)CC[C@]4(C)[C@H]3CC[C@@]21C,inactive
8,Nc1ccncc1,inactive
9,O=C(CCl)c1ccccc1,inactive
10,O=P(O)(O)CCCl,inactive
11,CCN(CC)N=O,inactive
12,O=P(Oc1ccccc1)(Oc1ccccc1)Oc1ccccc1,inactive
13,N#Cc1cc(Br)c(O)c(Br)c1,inactive
14,CCOc1cc(C=O)ccc1O,inactive
15,CC(C)Oc1cc(-n2nc(C(C)(C)C)oc2=O)c(Cl)cc1Cl,inactive
16,COP(=S)(OC)Oc1ccc([N+](=O)[O-])cc1,inactive
17,COc1ccc(C=O)cc1,inactive
18,C=C(C)[C@H]1Cc2c(ccc3c2O[C@@H]2COc4cc(OC)c(OC)cc4[C@@H]2C3=O)O1,inactive
19,c1nc[nH]n1,inactive
